For eight compounds, outcome and AC50 results are on record in PubChem BioAssay (EPA / NIEHS).

Read-out in test [1]: Tissue Factor, F3 (gene 2152)
The experiment in a line: BSK_CASM3C_TissueFactor: BioMAP Diversity Plus: CASM3C Assay for Tissue Factor Biomarker Activity (AID 2283052).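 Also: cell surface tissue factor protein level read by ELISA.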 As to conditions: primary human coronary artery smooth muscle cells; actives raise or lower the signal.

Read-out in test [2]: Interferon-gamma inducible Protein 10 (IP10), CXCL10 (gene 3627)
The experiment in a line: BSK_hDFCGF_IP10: BioMAP Diversity Plus: hDFCGF Assay for Interferon-gamma inducible Protein 10 (IP10) Biomarker Activity (AID 2283053). As to conditions: primary human foreskin fibroblasts; actives raise or lower the signal. In outline: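 Human foreskin fibroblast primary cells (hDFCGF system) were dosed with chemical and assayed at 24 h; IP-10 measured by ELISA. Activity fitted bidirectionally relative to DMSO negative control as baseline.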

Read-out in test [3]: Urokinase-type plasminogen activator receptor (uPAR), PLAUR (gene 5329)
Nature of the test: BSK_CASM3C_uPAR: BioMAP Diversity Plus: CASM3C Assay for Urokinase-type plasminogen activator receptor (uPAR) Biomarker Activity (AID 2283054).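 Also: cell-surface uPAR protein level quantified by ELISA.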 The settings on record: primary human coronary artery smooth muscle cells; actives raise or lower the signal.

Read-out in test [4]: Vascular cell adhesion molecule 1 (VCAM1), VCAM1 (gene 7412)
Nature of the test: BSK_CASM3C_VCAM1: BioMAP Diversity Plus: CASM3C Assay for Vascular cell adhesion molecule 1 (VCAM1) Biomarker Activity (AID 2283055).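 Also: VCAM-1 protein level quantified by ELISA on the cells.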 The settings on record: primary human coronary artery smooth muscle cells; actives raise or lower the signal.

Read-out in test [5]: Collagen III, COL3A1 (gene 1281)
Nature of the test: BSK_hDFCGF_CollagenIII: BioMAP Diversity Plus: hDFCGF Assay for Collagen III Biomarker Activity (AID 2283056). The settings on record: primary human foreskin fibroblasts; actives raise or lower the signal. In outline:
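Human foreskin primary fibroblasts were exposed to test chemicals for 24 h, after which collagen III was quantified by ELISA. Activity was fitted bidirectionally against DMSO as negative control and baseline.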

Read-out in test [6]: Interleukin-8 (IL8), CXCL8 (gene 3576)
The experiment in a line: BSK_hDFCGF_IL8: BioMAP Diversity Plus: hDFCGF Assay for Interleukin-8 (IL8) Biomarker Activity (AID 2283058). The settings on record: primary human foreskin fibroblasts; actives raise or lower the signal. In a few lines:
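hDFCGF human dermal fibroblasts; 24 h chemical exposure; IL-8 by ELISA; bidirectional curve fit vs DMSO baseline; gain or loss of signal scored.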

A short description of test [7]: BSK_hDFCGF_Proliferation: Cell Proliferation Assessment in the BioMAP Diversity Plus: hDFCGF Assay (AID 2283059).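 Also: curves fitted for both rise and fall of signal versus DMSO baseline.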 As to conditions: primary human foreskin fibroblasts. In outline: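 Sub-confluent human foreskin fibroblast cultures receive test chemical […]. Relative cell number is quantified by sulforhodamine B staining (0.1%, after 10% TCA fixation) at 560 nm, with bidirectional fitting referenced to DMSO.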

Read-out in test [8]: Macrophage colony-stimulating factor (MCSF), CSF1 (gene 1435)
The experiment in a line: BSK_hDFCGF_MCSF: BioMAP Diversity Plus: hDFCGF Assay for Macrophage colony-stimulating factor (MCSF) Biomarker Activity (AID 2283060). The settings on record: primary human foreskin fibroblasts; actives raise or lower the signal. In outline: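 Human foreskin primary fibroblasts were treated with test chemical for 24 h, and M-CSF was then measured by ELISA. Data were fitted bidirectionally against DMSO as the negative control and activity baseline.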

Test [9] in a line: BSK_hDFCGF_SRB: Viability Assessment in the BioMAP Diversity Plus: hDFCGF Assay (AID 2283061).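 Also: cells exposed to compound for 24 h before the read.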 The settings on record: primary human foreskin fibroblasts. In a few lines:
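Human foreskin primary fibroblasts were treated with compound and assessed 24 h after dosing. Total protein was measured by sulforhodamine B staining (0.1% SRB after 10% TCA fixation, 560 nm read) as a cytotoxicity marker, with bidirectional fitting against DMSO baseline.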

Read-out in test [10]: TIMP metallopeptidase inhibitor 1 (TIMP1), TIMP1 (gene 7076)
The experiment in a line: BSK_hDFCGF_TIMP1: BioMAP Diversity Plus: hDFCGF Assay for TIMP metallopeptidase inhibitor 1 (TIMP1) Biomarker Activity (AID 2283062). The settings on record: primary human foreskin fibroblasts; actives raise or lower the signal. In outline:
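Primary human foreskin fibroblasts in the hDFCGF system were dosed with compound for 24 h, then TIMP-1 was measured by ELISA. Activity was fitted bidirectionally relative to DMSO control; parallel SRB staining assessed cytotoxicity.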

Read-out in test [11]: Monokine induced gamma interferon (MIG), CXCL9 (gene 4283)
Nature of the test: BSK_hDFCGF_MIG: BioMAP Diversity Plus: hDFCGF Assay for Monokine induced gamma interferon (MIG) Biomarker Activity (AID 2283063). As to conditions: primary human foreskin fibroblasts; actives raise or lower the signal. In a few lines: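 ELISA read-out of MIG from primary human dermal fibroblasts 24 h post-dosing. Gain or loss of signal fitted bidirectionally, DMSO as baseline.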

Read-out in test [12]: Matrix Metallopeptidase 1 (MMP1), MMP1 (gene 4312)
Nature of the test: BSK_hDFCGF_MMP1: BioMAP Diversity Plus: hDFCGF Assay for Matrix Metallopeptidase 1 (MMP1) Biomarker Activity (AID 2283064). The settings on record: primary human foreskin fibroblasts; actives raise or lower the signal. In outline:
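hDFCGF primary fibroblasts (human foreskin); chemical added; 24 h; MMP1 by ELISA; bidirectional fit vs DMSO.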

Read-out in test [13]: Vascular cell adhesion molecule 1 (VCAM1), VCAM1 (gene 7412)
Nature of the test: BSK_hDFCGF_VCAM1: BioMAP Diversity Plus: hDFCGF Assay for Vascular cell adhesion molecule 1 (VCAM1) Biomarker Activity (AID 2283065). As to conditions: primary human foreskin fibroblasts; actives raise or lower the signal. In outline:
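Primary human foreskin fibroblasts (hDFCGF system) were dosed with chemical and VCAM-1 was measured by ELISA 24 h later. Bidirectional curve fitting used DMSO as negative control and activity baseline.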

Read-out in test [14]: Plasminogen activator inhibitor-1 (PAI1), SERPINE1 (gene 5054)
Nature of the test: BSK_hDFCGF_PAI1: BioMAP Diversity Plus: hDFCGF Assay for Plasminogen activator inhibitor-1 (PAI1) Biomarker Activity (AID 2283066). As to conditions: primary human foreskin fibroblasts; actives raise or lower the signal. In outline:
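Human foreskin fibroblasts in the hDFCGF system were dosed with compound for 24 h; PAI-1 was quantified by ELISA. Bidirectional curve fitting used DMSO as negative control and baseline.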

Read-out in test [15]: Intercellular Adhesion Molecule 1 (ICAM1), ICAM1 (gene 3383)
The experiment in a line: BSK_KF3CT_ICAM1: BioMAP Diversity Plus: KF3CT Assay for Intercellular Adhesion Molecule 1 (ICAM1) Biomarker Activity (AID 2283067). The settings on record: primary human keratinocytes with fibroblasts; actives raise or lower the signal. In a few lines:
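Human keratinocyte plus foreskin fibroblast primary co-culture was exposed to chemical for 24 h. ICAM-1 was then quantified by ELISA, and the data were fit bidirectionally against DMSO as the negative control and baseline.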

Read-out in test [16]: Interferon-gamma inducible Protein 10 (IP10), CXCL10 (gene 3627)
Nature of the test: BSK_KF3CT_IP10: BioMAP Diversity Plus: KF3CT Assay for Interferon-gamma inducible Protein 10 (IP10) Biomarker Activity (AID 2283068). As to conditions: primary human keratinocytes with fibroblasts; actives raise or lower the signal. In a few lines: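 ELISA read-out of IP-10 after 24 h chemical dosing of human skin primary co-culture (keratinocytes, foreskin fibroblasts). Gain or loss of signal relative to DMSO, bidirectional curve fit.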

Test [17] is described as follows: BSK_KF3CT_SRB: Viability Assessment in the BioMAP Diversity Plus: KF3CT Assay (AID 2283069).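 Also: fitted for both signal gain and loss against DMSO baseline.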 The settings on record: primary human keratinocytes with fibroblasts. In a few lines: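 Keratinocytes co-cultured with foreskin fibroblasts (human primary); chemical added, 24 h; fix 10% TCA, stain 0.1% SRB, A560. Bidirectional fit vs DMSO.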
Read-out in test [18]: Interleukin-1 alpha (IL1a), IL1A (gene 3552)
The experiment in a line: BSK_KF3CT_IL1a: BioMAP Diversity Plus: KF3CT Assay for Interleukin-1 alpha (IL1a) Biomarker Activity (AID 2283070). The settings on record: primary human keratinocytes with fibroblasts; actives raise or lower the signal. In a few lines:
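Chemicals were dosed onto co-cultured human keratinocytes and foreskin fibroblasts, IL-1a was quantified by ELISA at 24 h, and activity was fitted in both directions relative to DMSO controls.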

Read-out in test [19]: Epidermal growth factor receptor (EGFR), EGFR (gene 1956)
Nature of the test: BSK_hDFCGF_EGFR: BioMAP Diversity Plus: hDFCGF Assay for Epidermal growth factor receptor (EGFR) Biomarker Activity (AID 2283057). As to conditions: primary human foreskin fibroblasts; actives raise or lower the signal. In outline: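 Primary human foreskin fibroblasts were exposed to compound for 24 h, after which cell-surface EGFR was quantified by ELISA. Activity was fitted bidirectionally against the DMSO negative control as baseline.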

Read-out in test [20]: TIMP metallopeptidase inhibitor 2 (TIMP2), TIMP2 (gene 7077)
Nature of the test: BSK_KF3CT_TIMP2: BioMAP Diversity Plus: KF3CT Assay for TIMP metallopeptidase inhibitor 2 (TIMP2) Biomarker Activity (AID 2283071). As to conditions: primary human keratinocytes with fibroblasts; actives raise or lower the signal. In outline:
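Human primary keratinocyte/foreskin fibroblast co-culture dosed with chemical and sampled at 24 h. TIMP-2 levels quantified by ELISA; bidirectional fitting against DMSO negative control as baseline.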

Active and inactive are the calls of the source. The calls were made as follows: active = hit-call score of the fitted dose curve at least 0.9, where 1 is the maximum; inactive = score below 0.9.

Take `CC=Cc1ccc(O)c(OC)c1`: the outcome in [1], in test [2], in [3], in test [4], in [5] and in test [6] was inactive. The outcome in [8], in [9], in test [10], in [11], in test [12] and in test [13] was inactive. Besides, the outcome in test [14], in [15], in test [16], in [17] and in test [18] was inactive. Besides, the half-maximal activity concentration (AC50) – broadly, the concentration at which the activity in the assay is half-maximal – in test [7] is 24.6 µM (active).

Take `Cc1ccc(C)c(C)c1`: the result in test [1], in [2], in [3], in [4], in test [5] and in test [19] was inactive. Besides, the result in [6], in test [8], in [9], in test [10], in test [11] and in [12] was inactive. The outcome in test [13], in [14], in [15], in test [16], in test [17] and in [18] was inactive. Further, in test [20], the result was inactive.

For the compound `O=[N+]([O-])C(CO)(CO)CO`, the outcome in test [1], in test [2], in [3], in test [4], in test [5] and in test [6] was inactive. The result in test [8], in test [9], in [10], in test [11], in test [12] and in [13] was inactive. Further, the result in test [14], in [15], in test [16], in test [17] and in test [18] was inactive. In test [7], the AC50 was 14.1 µM (active).

Take `CCOC(=O)CCC(=O)OCC`: the result in test [1], in [2], in test [3], in test [4], in test [5] and in test [6] was inactive. Besides, the result in [7], in test [8], in [9], in test [10], in test [11] and in [12] was inactive. Besides, the result in test [13], in test [14], in test [15], in [16], in test [17] and in [18] was inactive.

With `CCCCc1ccc2c(n1)[C@@H](c1ccc(OC)cc1C[C@H](C)C(=O)O)[C@H](C(=O)O)[C@H]2c1ccc2c(c1)OCO2`, the result in test [1], in [2], in [3], in test [4], in test [5] and in test [6] was inactive. The outcome in test [7], in test [8], in test [9], in test [10], in test [11] and in test [12] was inactive. The outcome in test [13], in test [14], in [15], in test [16], in test [17] and in test [18] was inactive. In addition, the result in test [20] was inactive.

As for `NCCO`, the result in [1], in test [2], in [3], in [4], in test [5] and in [19] was inactive. The outcome in test [6], in test [8], in test [9], in test [10], in [11] and in test [12] was inactive. In addition, the result in [13], in test [14], in test [15], in test [16], in test [17] and in [18] was inactive.

Turning to `CCCCCCCCCCCCCCCC`, the result in test [1], in test [2], in test [3], in [4], in test [5] and in [19] was inactive. The outcome in test [6], in [8], in test [9], in test [10], in test [11] and in [12] was inactive. Also, the outcome in test [13], in test [14], in [15], in test [16], in [17] and in [18] was inactive. The result in test [20] was inactive.

`CCNc1cccc(C)c1`: the outcome in test [1], in [2], in test [3], in test [4], in [5] and in test [6] was inactive. For the same compound, the outcome in test [7], in [8], in test [9], in test [10], in [11] and in test [12] was inactive. Also, the result in test [13], in test [14], in [15], in test [16], in test [17] and in test [18] was inactive. Besides, the result in test [20] was inactive.
